Out of some 16,000 compounds screened, about 70 (0.4%) were called active. Rule as the data show it: active = inhibition above about 75%; inactive = the rest. This excerpt belongs to a sample that is enriched for actives.

This experiment in a line: quenches luminol chemiluminescence in Nox1 counter-screen (AID 1823). The following applies: HRP/luminol/H2O2 chemiluminescence counterscreen; at 6.7 µM; hits give high values. A general note: The purpose of a counterscreen is to sort out artefacts and off-target activity.
In the case of `CC(C)S(=O)(=O)/C(C#N)=C/c1ccccc1OC(F)(F)F`, the inhibition was -0.54% (inactive).
The figure for `CC(C)[C@H]1COC(c2cccc(C3=N[C@@H](C(C)C)CO3)n2)=N1` is -2.9% (inactive); for `CSc1sc(C(N)=O)cc1C#N` it is -6.88% (inactive); for `Cc1ccc(S(C)(=O)=NC(=O)NS(=O)(=O)Oc2ccc(Cl)cc2Cl)cc1` (stereo not drawn) it is 2.88% (inactive).
The value for `CCOC(=O)c1c[nH]n2c(=O)c3c(nc12)CCC3` was 0.29% (inactive); that for `O=c1[nH]cc(Br)c(=O)[nH]1` was -0.43% (inactive).
In the case of `CNC(=O)c1ccccc1Sc1ccccc1C(=O)NC`, the inhibition is -0.03% (inactive).
Regarding `N#CCSc1ccc2ccccc2c1`, the inhibition was -1.43% (inactive).
Regarding `O=C(O)CC1(CC(=O)Nc2ccc(N3CCCCC3)cc2)CCCCC1`, the inhibition was -6.38% (inactive).
For the molecule `O=C(O)CC(CC(=O)N1CCOCC1)c1ccccc1` (stereo not drawn), the inhibition was -4.82% (inactive).
The value for `COc1ccc(OC(=O)/C=C/c2sc3ccccc3c2C)cc1` was -0.97% (inactive); that for `N#C/C(=C\c1ccsc1Sc1ccc(Cl)cc1)S(=O)(=O)c1ccc(Cl)cc1` was 2.56% (inactive).
Regarding `CSc1nc(-n2nc(C)cc2C)nc(-c2ccco2)c1C#N`, the inhibition was 1.13% (inactive).
The figure for `O=[N+]([O-])c1ccc(C2CC2(Br)Br)cc1` (stereo not drawn) is 0.05% (inactive).
In the case of `Cc1cc(/C(N)=N/OC(=O)c2cccs2)c(-c2ccccc2)o1`, the inhibition is -4.79% (inactive).
The figure for `CNC(=O)NNC(=O)Cn1nnc(N2CCCCC2)n1` is 14.1% (inactive); for `Cc1cc(C2=CSC3=NCCN23)ccc1Cl` it is 36.3% (inactive); for `CC1CN(c2ccc(NC(=S)NCc3cccs3)cc2)CC(C)O1` (stereo not drawn) it is -35.2% (inactive).
With `FC(F)(F)c1cccc(-n2c(-c3ccncc3)n[nH]c2=S)c1`, the inhibition was 97.8% (active).
For the molecule `c1ccc2c(c1)NC(C1Nc3ccccc3O1)O2` (stereo not drawn), the inhibition was 8.91% (inactive).
The value for `COCn1nnc2ccccc21` was 0.3% (inactive).
Take `O=C(NCc1csc(-c2cccs2)n1)Nc1ccccc1-c1ccccc1`: the inhibition is 0.51% (inactive).
Turning to `CCOC(=O)c1cc(C)n(-c2cccc([N+](=O)[O-])c2)c1-c1ccccc1`, the inhibition is 1.22% (inactive).
The figure for `Cn1cccc1-c1n[nH]c(=S)n1-c1ccc(Cl)cc1Cl` is 2.46% (inactive).
In the case of `COc1ccc(Cc2nc(C(C)(C)C)cs2)cc1`, the inhibition is -2.22% (inactive).
As to `CC(C)(C)c1ccc(NC(=O)c2ccco2)c(NC(=O)C(Cl)(Cl)Cl)c1`, the inhibition was -4.94% (inactive).
Turning to `Cc1cc(C)nc(NC(=S)c2ccc(NC(=O)/C=C/C(=O)O)cc2)n1`, the inhibition is -2.67% (inactive).
In the case of `CCSC(=O)NCc1ccccc1`, the inhibition was -0.89% (inactive).
The figure for `CC(C)N(C(=O)c1ccc(-c2ccccc2F)cc1)C(C)C` is -5.07% (inactive); for `CC(=O)N1c2ccccc2C=Cc2ccccc21` it is 2.77% (inactive); for `CC(=O)c1cc([N+](=O)[O-])c(NC2CCCCC2)s1` it is 3.91% (inactive).
Consider `CC1=NCCNC(C)=C1N1CCOCC1`, for which the inhibition was -0.98% (inactive).
Consider `O=[N+]([O-])c1ccc2c(c1)CCN2S(=O)(=O)c1ccccc1`, for which the inhibition was -4.92% (inactive).

By inhibition is commonly meant the relative decrease from the control value, in per cent.

The record behind these values is PubChem BioAssay AID1823 (The Scripps Research Institute Molecular Screening Center, 2009).
